Each structure is given as a SMILES string. Activity calls are given as the source filed them. The calls were made as follows: active = hit-call score of the fitted dose curve at least 0.9, where 1 is the maximum; inactive = score below 0.9.

Read-out in assay [1]: TIMP metallopeptidase inhibitor 1 (TIMP1), TIMP1 (gene 7076)
Briefly: BSK_hDFCGF_TIMP1: BioMAP Diversity Plus: hDFCGF Assay for TIMP metallopeptidase inhibitor 1 (TIMP1) Biomarker Activity (AID 2283062). The conditions noted are these: primary human foreskin fibroblasts; actives raise or lower the signal. An outline of the steps:
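Fibroblasts from human foreskin are treated with test chemical and harvested at 24 h. TIMP-1 is quantified by ELISA, and gain or loss of signal is scored against DMSO.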

Read-out in assay [2]: Monokine induced gamma interferon (MIG), CXCL9 (gene 4283)
Briefly: BSK_hDFCGF_MIG: BioMAP Diversity Plus: hDFCGF Assay for Monokine induced gamma interferon (MIG) Biomarker Activity (AID 2283063). The conditions noted are these: primary human foreskin fibroblasts; actives raise or lower the signal. In outline: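 MIG signal, determined by ELISA, reflects 24 h chemical exposure of human skin primary fibroblasts. DMSO serves as negative control and baseline.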

Read-out in assay [3]: Matrix Metallopeptidase 1 (MMP1), MMP1 (gene 4312)
Briefly: BSK_hDFCGF_MMP1: BioMAP Diversity Plus: hDFCGF Assay for Matrix Metallopeptidase 1 (MMP1) Biomarker Activity (AID 2283064). The following applies: primary human foreskin fibroblasts; actives raise or lower the signal. An outline of the steps: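 ELISA read-out of MMP1 from human foreskin fibroblasts (primary skin cells), 24 h post-dose. Gain or loss of signal was fitted bidirectionally versus DMSO negative control; cytotoxicity was checked by SRB in parallel cultures.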

Read-out in assay [4]: Vascular cell adhesion molecule 1 (VCAM1), VCAM1 (gene 7412)
Briefly: BSK_hDFCGF_VCAM1: BioMAP Diversity Plus: hDFCGF Assay for Vascular cell adhesion molecule 1 (VCAM1) Biomarker Activity (AID 2283065).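 As to AC50: VCAM-1 protein level quantified by ELISA after 24 h chemical exposure.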 The following applies: primary human foreskin fibroblasts; actives raise or lower the signal. An outline of the steps: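 Cells are dosed, cultured for 24 h, then VCAM-1 is quantified by ELISA; signal increases and decreases are both fitted relative to DMSO.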

Read-out in assay [5]: Plasminogen activator inhibitor-1 (PAI1), SERPINE1 (gene 5054)
Briefly: BSK_hDFCGF_PAI1: BioMAP Diversity Plus: hDFCGF Assay for Plasminogen activator inhibitor-1 (PAI1) Biomarker Activity (AID 2283066). The conditions noted are these: primary human foreskin fibroblasts; actives raise or lower the signal. In outline:
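ELISA readout of PAI-1 from primary human skin fibroblast cultures, 24 h after compound addition. Gain or loss of signal was fitted bidirectionally against DMSO baseline.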

Read-out in assay [6]: Intercellular Adhesion Molecule 1 (ICAM1), ICAM1 (gene 3383)
Briefly: BSK_KF3CT_ICAM1: BioMAP Diversity Plus: KF3CT Assay for Intercellular Adhesion Molecule 1 (ICAM1) Biomarker Activity (AID 2283067). The following applies: primary human keratinocytes with fibroblasts; actives raise or lower the signal. In outline: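 Dose the keratinocyte/fibroblast co-culture, wait 24 h, measure ICAM-1 by ELISA, then fit increases or decreases against DMSO. Cytotoxicity is checked in parallel cultures by SRB total-protein staining.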

Read-out in assay [7]: Interferon-gamma inducible Protein 10 (IP10), CXCL10 (gene 3627)
Briefly: BSK_KF3CT_IP10: BioMAP Diversity Plus: KF3CT Assay for Interferon-gamma inducible Protein 10 (IP10) Biomarker Activity (AID 2283068). The following applies: primary human keratinocytes with fibroblasts; actives raise or lower the signal. In outline: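 Signal is secreted/surface IP-10 by ELISA in a human primary skin co-culture of keratinocytes and foreskin fibroblasts, taken 24 h post-dosing; DMSO served as negative control.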

The nature of assay [8]: BSK_KF3CT_SRB: Viability Assessment in the BioMAP Diversity Plus: KF3CT Assay (AID 2283069). The following applies: primary human keratinocytes with fibroblasts. An outline of the steps: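 SRB read-out at 560 nm (0.1% stain, TCA-fixed cells) gauges overt cytotoxicity in a human skin keratinocyte–fibroblast co-culture 24 h post-dosing. Signal change was fitted bidirectionally relative to DMSO control.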

Read-out in assay [9]: Interleukin-1 alpha (IL1a), IL1A (gene 3552)
The experiment in a line: BSK_KF3CT_IL1a: BioMAP Diversity Plus: KF3CT Assay for Interleukin-1 alpha (IL1a) Biomarker Activity (AID 2283070). The conditions noted are these: primary human keratinocytes with fibroblasts; actives raise or lower the signal. In outline:
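Primary skin co-culture (keratinocytes, foreskin fibroblasts), 24 h exposure; ELISA for IL-1a; bidirectional curve fit vs DMSO.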

Read-out in assay [10]: TIMP metallopeptidase inhibitor 2 (TIMP2), TIMP2 (gene 7077)
Briefly: BSK_KF3CT_TIMP2: BioMAP Diversity Plus: KF3CT Assay for TIMP metallopeptidase inhibitor 2 (TIMP2) Biomarker Activity (AID 2283071). The conditions noted are these: primary human keratinocytes with fibroblasts; actives raise or lower the signal. In outline: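 ELISA readout of TIMP-2 in keratinocyte plus foreskin fibroblast co-cultures (human skin primary cells), 24 h post-dose. Gain or loss of signal fitted relative to DMSO.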

Read-out in assay [11]: Transforming growth factor beta 1 (TGFb1), TGFB1 (gene 7040)
Briefly: BSK_KF3CT_TGFb1: BioMAP Diversity Plus: KF3CT Assay for Transforming growth factor beta 1 (TGFb1) Biomarker Activity (AID 2283072). The following applies: primary human keratinocytes with fibroblasts; actives raise or lower the signal. An outline of the steps:
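Read-out: ELISA for TGF-b1 in keratinocyte/foreskin fibroblast human skin co-culture, 24 h after dosing; bidirectional curve fit vs DMSO baseline; gain or loss of signal scored.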

Read-out in assay [12]: Matrix Metallopeptidase 9 (MMP9), MMP9 (gene 4318)
Briefly: BSK_KF3CT_MMP9: BioMAP Diversity Plus: KF3CT Assay for Matrix Metallopeptidase 9 (MMP9) Biomarker Activity (AID 2283074).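 As to AC50: MMP9 protein level quantified by ELISA in the co-culture.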 The conditions noted are these: primary human keratinocytes with fibroblasts; actives raise or lower the signal. In outline: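 ELISA read-out of MMP-9 at 24 h post-dosing in a co-culture of human skin keratinocytes and foreskin fibroblasts. Gain or loss of signal was fitted in both directions against DMSO.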

Read-out in assay [13]: urokinase plasminogen activator (uPA), PLAU (gene 5328)
Briefly: BSK_KF3CT_uPA: BioMAP Diversity Plus: KF3CT Assay for urokinase plasminogen activator (uPA) Biomarker Activity (AID 2283075). The following applies: primary human keratinocytes with fibroblasts; actives raise or lower the signal. An outline of the steps: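 Skin co-culture (keratinocytes + foreskin fibroblasts), human primary; 24 h post-dose; uPA by ELISA; gain/loss fit vs DMSO baseline.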

Read-out in the next assay: CD40, CD40 (gene 958)
Briefly: BSK_LPS_CD40: BioMAP Diversity Plus: LPS Assay for CD40 Biomarker Activity (AID 2283076). The following applies: primary human HUVEC with PBMC; actives raise or lower the signal. An outline of the steps:
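CD40 signal, measured by ELISA, is fitted in both directions relative to DMSO vehicle. The system is an LPS-driven human vascular primary co-culture of endothelial cells and PBMC, sampled 24 h after compound addition.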

Read-out in assay [14]: E-selectin (Homo sapiens) (UniProt P16581)
Briefly: BSK_LPS_Eselectin: BioMAP Diversity Plus: LPS Assay for Eselectin Biomarker Activity (AID 2283077). The conditions noted are these: primary human HUVEC with PBMC; actives raise or lower the signal. An outline of the steps: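 Signal of E-selectin, detected by ELISA, served as the endpoint; cells were umbilical vein endothelium with PBMC, read 24 h after treatment. DMSO defined baseline, and both increases and decreases were fitted.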

Read-out in assay [15]: Interleukin-8 (IL8), CXCL8 (gene 3576)
The experiment in a line: BSK_LPS_IL8: BioMAP Diversity Plus: LPS Assay for Interleukin-8 (IL8) Biomarker Activity (AID 2283078). The conditions noted are these: primary human HUVEC with PBMC; actives raise or lower the signal. In outline: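 Endothelial cells and PBMC from human donors are co-cultured, treated with chemicals and LPS, then assayed for IL-8 by ELISA after 24 h. Parallel SRB staining (0.1% SRB after 10% TCA fixation, 560 nm) flags cytotoxicity.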

Assay [16] in a line: BSK_LPS_SRB: Viability Assessment in the BioMAP Diversity Plus: LPS Assay (AID 2283079).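 Also: total protein by sulforhodamine B absorbance as a cytotoxicity measure; measured one day after compound addition.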 The following applies: primary human HUVEC with PBMC. An outline of the steps:
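Overt cytotoxicity was gauged by sulforhodamine B total-protein staining in a primary human vascular endothelial and mononuclear cell co-culture 24 h post-dosing. Activity was fitted in both directions relative to DMSO.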

Read-out in assay [17]: Interleukin-1 alpha (IL1a), IL1A (gene 3552)
Briefly: BSK_LPS_IL1a: BioMAP Diversity Plus: LPS Assay for Interleukin-1 alpha (IL1a) Biomarker Activity (AID 2283080). The following applies: primary human HUVEC with PBMC; actives raise or lower the signal. An outline of the steps:
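Measured: IL-1 alpha via ELISA at 24 h in LPS-activated human umbilical vein endothelium–PBMC co-culture. Baseline: DMSO, bidirectional fitting.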

Read-out in assay [18]: C-C motif chemokine 2 (Homo sapiens) (UniProt P13500)
The experiment in a line: BSK_KF3CT_MCP1: BioMAP Diversity Plus: KF3CT Assay for Monocyte Chemoattractant Protein 1 (MCP1/CCL2) Biomarker Activity (AID 2283073). The following applies: primary human keratinocytes with fibroblasts; actives raise or lower the signal. In outline:
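Keratinocytes and foreskin fibroblasts were co-cultured, dosed with chemical, and sampled 24 h later. MCP-1 was quantified by ELISA, and the endpoint was analyzed with bidirectional fitting using DMSO as negative control.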

Read-out in assay [19]: Monocyte Chemoattractant Protein-1 (MCP1), CCL2 (gene 6347)
The experiment in a line: BSK_LPS_MCP1: BioMAP Diversity Plus: LPS Assay for Monocyte Chemoattractant Protein-1 (MCP1) Biomarker Activity (AID 2283081).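 As to AC50: secreted MCP-1 protein quantified by ELISA in culture supernatant.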 The conditions noted are these: primary human HUVEC with PBMC; actives raise or lower the signal. An outline of the steps:
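LPS-stimulated HUVEC/PBMC co-culture; chemical, 24 h; MCP-1 by ELISA; bidirectional fit vs DMSO; cytotoxicity via SRB (0.1% stain, 10% TCA fix, 560 nm) in parallel wells.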

E-selectin (Homo sapiens), sequence (P16581 whole entry, looked up): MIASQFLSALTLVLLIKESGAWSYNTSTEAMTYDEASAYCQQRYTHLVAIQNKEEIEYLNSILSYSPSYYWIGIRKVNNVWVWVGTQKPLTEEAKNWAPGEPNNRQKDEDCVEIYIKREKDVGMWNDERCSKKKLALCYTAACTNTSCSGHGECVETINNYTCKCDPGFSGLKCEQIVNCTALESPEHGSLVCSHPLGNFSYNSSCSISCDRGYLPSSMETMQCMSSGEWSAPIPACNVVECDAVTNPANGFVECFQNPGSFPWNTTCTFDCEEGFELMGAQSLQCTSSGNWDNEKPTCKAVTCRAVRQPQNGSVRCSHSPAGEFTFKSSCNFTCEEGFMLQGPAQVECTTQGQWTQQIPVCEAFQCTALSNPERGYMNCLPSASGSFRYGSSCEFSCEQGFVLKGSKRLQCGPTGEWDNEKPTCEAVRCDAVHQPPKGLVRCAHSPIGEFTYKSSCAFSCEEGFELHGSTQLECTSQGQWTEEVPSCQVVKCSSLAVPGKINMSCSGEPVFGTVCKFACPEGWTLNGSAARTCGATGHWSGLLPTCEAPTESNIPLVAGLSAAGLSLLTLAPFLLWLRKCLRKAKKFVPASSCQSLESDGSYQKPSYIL

Turning to `Cc1cccc([N+](=O)[O-])c1`, the result in assay [1], in [2], in assay [3], in [4], in assay [5] and in [6] was inactive. In addition, the result in assay [7], in assay [8], in assay [9], in [10], in assay [11] and in [12] was inactive. Besides, the outcome in [13] was “inactive”; with CD40, CD40 (gene 958) it was “inactive”; in [14] it was “inactive”; in assay [15], “inactive”; in [16] it was “inactive”; in [17], “inactive”.
On to `Clc1ccc(C(c2ccccc2Cl)C(Cl)(Cl)Cl)cc1` (centres undefined), for which the AC50 in [1] was 9.41 µM (active); in assay [2] it was 18.5 µM (active); in assay [3] it was 9.47 µM (active); in assay [4], 6.32 µM (active); in assay [5], 5.83 µM (active); in assay [6], 22.8 µM (active). Further, the AC50 in [7] was 10 µM (active); in assay [9], 18.4 µM (active); in assay [10], 19 µM (active); in assay [11], 19.1 µM (active); in assay [18] it was 10.7 µM (active); in assay [12], 8.05 µM (active). In addition, the concentration at half-maximal activity (AC50) in assay [13] was 21.6 µM (active); in assay [15] it was 21.9 µM (active); in [16], 19.2 µM (active); in [17], 20.8 µM (active).
In the case of `CCCN(CCC)N=O`, the outcome in assay [1], in assay [2], in [3], in [4], in assay [5] and in [6] was inactive. Moreover, the outcome in assay [7], in assay [8], in [9], in assay [10], in assay [11] and in [18] was inactive. Further, the result in [12], in assay [13], in assay [14], in [15], in assay [16] and in assay [17] was inactive. Also, the outcome in [19] was inactive.
As for `CO/C=C(/C(=O)OC)c1ccccc1COc1cccc(C(F)(F)F)n1`, the outcome in assay [1], in assay [2], in assay [4], in [6], in [7] and in assay [9] was inactive. Moreover, the outcome in assay [10], in assay [18], in assay [13] and in assay [17] was inactive. In addition, the AC50 is 6.92 µM (active) in assay [3]; 11.1 µM (active) in assay [5]; 5.13 µM (active) in assay [11]; 12.7 µM (active) in [12]; 18.3 µM (active) with CD40, CD40 (gene 958); 7.16 µM (active) in [14]. Besides, the values for the AC50 in assay [15], in assay [16] and in assay [19] were 3.06 µM (active), 10.6 µM (active) and 4.01 µM (active), respectively.
As to `CCCCCCOC(=O)c1ccccc1C(=O)OCCCCCC`, the result in assay [1], in assay [2], in [3], in [4], in assay [5] and in assay [6] was inactive. Further, the outcome in assay [7], in assay [8], in [9], in assay [10], in [11] and in assay [18] was inactive. The outcome in assay [12], in assay [13], in assay [14], in [16] and in assay [17] was inactive. Also, the half-maximal activity concentration (AC50) is 20 µM (active) in assay [15] and 34.9 µM (active) in [19].
On to `ClC1=C(Cl)[C@]2(Cl)[C@@H]3[C@@H]4C[C@@H]([C@H]5O[C@@H]45)[C@@H]3[C@@]1(Cl)C2(Cl)Cl`, for which the result in assay [1], in [2], in assay [3], in assay [4], in assay [5] and in [6] was inactive. In addition, the outcome in assay [7], in assay [9], in [10], in [11], in assay [18] and in [12] was inactive. The result in [13], in assay [14], in [15], in assay [16], in assay [17] and in assay [19] was inactive.

By AC50 is commonly meant the concentration giving half of the maximal activity seen.

The values are drawn from PubChem BioAssay (EPA / NIEHS).
